In PubChem BioAssay one finds composite z-score, composite Z-score and z-score data, which are given here for eight compounds.

Structures are written as SMILES. Calls of active or inactive are those of the source.

One assay concerns the target Albumin (Bos taurus) (UniProt P02769). The experiment in a line: compounds binding labelled BSA control protein – biochemical, small-molecule microarray, Alexa647 label, 635/667 nm fluorescence, artefact control for SMM control protein annotation, profiling panel (AID 1118).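 Also: score merges 667 nm emission intensity and signal-to-noise per printed compound spot.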 The conditions noted are these: BSA-A647 binding, fluorescence 635 nm, higher = more signal.
Assay [1] in a line: probe aXIP binding to arrayed compounds – biochemical, NeuroSMM set, 635/667 nm fluorescence, primary screen (AID 1119).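 Also: probe is the protein aXip251-270 applied at 1 µg/mL to compound-printed slides; binding of probe to printed compounds measured as 667 nm fluorescence plus signal to noise.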 The conditions noted are these: small-molecule microarray, higher = more signal, called active from +8 up or from −8 down.
Assay [2] in a line: probe aNOTCH3 binding on compound microarray – biochemical, small-molecule microarray, 635/667 nm fluorescence, primary screen (AID 1120).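 Also: probe is a biotin-tagged antibody raised against NOTCH3 rather than NOTCH3 protein; score merges spot fluorescence near 667 nm with spot signal to noise.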 The conditions noted are these: higher = more signal.
Assay [3] can be described thus: probe aNOTCH2 binding on compound microarray – biochemical, small-molecule microarray, 635/667 nm fluorescence, primary screen (AID 1121).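 Also: score merges feature fluorescence read at 667 nm with its signal to noise.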 The conditions noted are these: higher = more signal.
For assay [4], the target named is Carbonic anhydrase 2 (Homo sapiens) (UniProt P00918). Description: compounds binding carbonic anhydrase 2 – biochemical, small-molecule microarray, Alexa647-labelled CAII, profiling panel (AID 1122). The conditions noted are these: CAII-A647 binding fluorescence, higher = more signal.
Assay [5] in a line: COS7 lysate on small-molecule microarray, probe aHis, 635 nm (AID 1123).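 Also: z-score combines 667nm fluorescence intensity with signal-to-noise per printed compound spot.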 The following applies: COS7 cell lysate, fluorescence, higher = more signal.
The nature of assay [6]: probe aLAP1 signal on lysate-treated microarray – cell lysate, small-molecule microarray, COS7 lysate, primary screen (AID 1124).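 Also: lysate comes from COS7 cells expressing LAP1 and is applied at 0.3 µg/mL; score merges spot fluorescence near 667 nm with signal-to-noise over triplicate slides.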 The conditions noted are these: probe aLAP1, fluorescence, higher = more signal.
For another assay, the system named is Sam68 (KHDRBS1). The experiment in a line: compounds binding KHDRBS1 protein – biochemical, small-molecule microarray, 635 nm fluorescence, primary screen (AID 1125).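 Also: score merges 667 nm channel intensity with signal to noise over triplicate slides.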 The conditions noted are these: higher = more signal.
Assay [7] concerns Chordin-like protein 2 (CHRDL2). The experiment in a line: compounds binding chordin-like 2 – biochemical, small-molecule microarray, 635 nm fluorescence, primary screen (AID 1126).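 Also: printed compound slides probed with Chrdl2 protein at 4 µg/mL for 1 h at 4 C; score merges 667 nm emission intensity with signal to noise over three replicate slides.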 The conditions noted are these: fluorescence 635 nm, higher = more signal.
Assay [8] concerns the target Concanavalin-A (Canavalia ensiformis) (UniProt P02866). Description: compounds binding concanavalin A lectin – biochemical, small-molecule microarray, Alexa647 label, 635 nm, artefact control for SMM control protein annotation, primary screen (AID 1127).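 Also: z combines 667 nm emission intensity with signal-to-noise across three replicate slides.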 The conditions noted are these: ConA-A647 binding fluorescence, higher = more signal.
Assay [9] in a line: compounds binding Alexa647 anti-His antibody – biochemical, small-molecule microarray, 635 nm fluorescence, artefact control for SMM control protein annotation, primary screen (AID 1128).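 Also: score merges feature fluorescence with signal-to-noise for each printed compound spot.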 The conditions noted are these: higher = more signal.
The test system of assay [10] is Human papillomavirus type 1a E7 protein (residues 1-88). Description: HPV1a E7 small-molecule binders, primary screen, biochemical, small-molecule microarray, residues 1-88, 635 nm (AID 1129). The following applies: small-molecule microarray binding, fluorescence 635 nm; higher = more signal.
Assay [11] deals with Focal adhesion kinase 1 (Homo sapiens) (UniProt Q05397). The experiment in a line: PTK2 protein binding on printed compound slides – biochemical, small-molecule microarray, 635/667 nm fluorescence, BSA, DTT, primary screen (AID 1130).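 Also: composite of spot emission at 667 nm and signal to noise over triplicate slides.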 The following applies: 635 nm fluorescence, higher = more signal.
Assay [12] relates to Fibrinogen (Alexa647-labelled). The experiment in a line: Alexa647-fibrinogen binding to printed small molecules – biochemical, small-molecule microarray, 635/667 nm fluorescence, artefact control for SMM control-protein annotation, profiling panel (AID 1131).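 Also: z-score merges 667 nm fluorescence with per-spot signal-to-noise over triplicate slides.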 The following applies: fibrinogen-A647 binding fluorescence, higher = more signal.
Assay [13] addresses Follistatin (Homo sapiens) (UniProt P19883). The experiment in a line: FST protein binding to printed compounds – biochemical, small-molecule microarray, 635/667 nm fluorescence, primary screen (AID 1132). The conditions noted are these: 635 nm fluorescence, higher = more signal.
The target of assay [14] is Fibroblast growth factor 2 (Homo sapiens) (UniProt P09038). The experiment in a line: basic fibroblast growth factor binding to printed compounds – biochemical, small-molecule microarray, 635/667 nm fluorescence, primary screen (AID 1133). The conditions noted are these: FGF2, fluorescence 635/667, higher = more signal.
Assay [15] in a line: JC-1 mitochondrial potential readout, lung cancer cells – cell-based, A549, JC-1 fluorescence, basal, 24 h, 100 nL, profiling panel (AID 1138).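 Also: A549 lung adenocarcinoma cells under basal conditions with no added stimulus; test concentration not given here.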 The following applies: higher = more signal.
In a further assay the test system is Lefty1. The experiment in a line: Lefty1 protein binding to printed compounds – biochemical, small-molecule microarray, 635/667 nm fluorescence, primary screen (AID 1139). The following applies: fluorescence 635/667, higher = more signal.
Assay [16] concerns wheat germ agglutinin (Triticum aestivum), Alexa647-labelled. The experiment in a line: Alexa647-WGA lectin binding to printed small molecules – biochemical, small-molecule microarray, 635/667 nm fluorescence, artefact control for SMM control-protein annotation, profiling panel (AID 1140).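 Also: score merges 667 nm feature emission with signal to noise over triplicate slides.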 The following applies: WGA-A647 binding, 635 nm fluorescence, higher = more signal.
In assay [17] the target is Luciferin 4-monooxygenase (Photinus pyralis) (UniProt P08659). The experiment in a line: inhibition of purified Photinus pyralis luciferase – biochemical, luminescence, purified enzyme, 2006 set, primary screen (AID 1141).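 Also: cell-free assay with purified firefly luciferase at 100 ng per well in PBS; test concentration not given here.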 The following applies: purified firefly luciferase, SteadyGlo luminescence, 30 min; higher = more signal, called active from +8 up or from −8 down.
Luciferin 4-monooxygenase (Photinus pyralis), sequence (P08659 whole entry, looked up): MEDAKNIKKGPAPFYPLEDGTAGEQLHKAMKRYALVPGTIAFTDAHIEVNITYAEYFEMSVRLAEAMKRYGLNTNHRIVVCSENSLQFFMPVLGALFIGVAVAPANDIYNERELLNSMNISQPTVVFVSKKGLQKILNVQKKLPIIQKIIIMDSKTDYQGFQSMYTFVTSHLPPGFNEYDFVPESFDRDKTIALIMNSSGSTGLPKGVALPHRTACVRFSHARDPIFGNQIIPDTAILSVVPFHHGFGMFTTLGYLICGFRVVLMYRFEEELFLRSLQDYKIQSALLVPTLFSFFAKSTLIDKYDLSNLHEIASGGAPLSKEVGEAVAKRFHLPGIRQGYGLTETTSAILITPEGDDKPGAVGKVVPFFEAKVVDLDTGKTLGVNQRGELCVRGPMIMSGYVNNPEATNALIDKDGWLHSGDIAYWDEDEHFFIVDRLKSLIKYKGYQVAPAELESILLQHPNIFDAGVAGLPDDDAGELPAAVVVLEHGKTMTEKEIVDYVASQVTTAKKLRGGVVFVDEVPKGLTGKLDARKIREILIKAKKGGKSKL

Fibroblast growth factor 2 (Homo sapiens), sequence (P09038 whole entry, looked up): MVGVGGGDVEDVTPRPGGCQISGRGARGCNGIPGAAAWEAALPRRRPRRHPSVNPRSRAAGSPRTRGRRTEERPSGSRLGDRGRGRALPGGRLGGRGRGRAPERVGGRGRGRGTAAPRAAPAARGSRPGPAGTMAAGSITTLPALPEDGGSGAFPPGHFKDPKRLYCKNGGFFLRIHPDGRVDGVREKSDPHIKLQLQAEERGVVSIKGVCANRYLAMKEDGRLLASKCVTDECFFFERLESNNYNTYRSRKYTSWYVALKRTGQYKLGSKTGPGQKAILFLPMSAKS
Focal adhesion kinase 1 (Homo sapiens), sequence (Q05397 whole entry, looked up): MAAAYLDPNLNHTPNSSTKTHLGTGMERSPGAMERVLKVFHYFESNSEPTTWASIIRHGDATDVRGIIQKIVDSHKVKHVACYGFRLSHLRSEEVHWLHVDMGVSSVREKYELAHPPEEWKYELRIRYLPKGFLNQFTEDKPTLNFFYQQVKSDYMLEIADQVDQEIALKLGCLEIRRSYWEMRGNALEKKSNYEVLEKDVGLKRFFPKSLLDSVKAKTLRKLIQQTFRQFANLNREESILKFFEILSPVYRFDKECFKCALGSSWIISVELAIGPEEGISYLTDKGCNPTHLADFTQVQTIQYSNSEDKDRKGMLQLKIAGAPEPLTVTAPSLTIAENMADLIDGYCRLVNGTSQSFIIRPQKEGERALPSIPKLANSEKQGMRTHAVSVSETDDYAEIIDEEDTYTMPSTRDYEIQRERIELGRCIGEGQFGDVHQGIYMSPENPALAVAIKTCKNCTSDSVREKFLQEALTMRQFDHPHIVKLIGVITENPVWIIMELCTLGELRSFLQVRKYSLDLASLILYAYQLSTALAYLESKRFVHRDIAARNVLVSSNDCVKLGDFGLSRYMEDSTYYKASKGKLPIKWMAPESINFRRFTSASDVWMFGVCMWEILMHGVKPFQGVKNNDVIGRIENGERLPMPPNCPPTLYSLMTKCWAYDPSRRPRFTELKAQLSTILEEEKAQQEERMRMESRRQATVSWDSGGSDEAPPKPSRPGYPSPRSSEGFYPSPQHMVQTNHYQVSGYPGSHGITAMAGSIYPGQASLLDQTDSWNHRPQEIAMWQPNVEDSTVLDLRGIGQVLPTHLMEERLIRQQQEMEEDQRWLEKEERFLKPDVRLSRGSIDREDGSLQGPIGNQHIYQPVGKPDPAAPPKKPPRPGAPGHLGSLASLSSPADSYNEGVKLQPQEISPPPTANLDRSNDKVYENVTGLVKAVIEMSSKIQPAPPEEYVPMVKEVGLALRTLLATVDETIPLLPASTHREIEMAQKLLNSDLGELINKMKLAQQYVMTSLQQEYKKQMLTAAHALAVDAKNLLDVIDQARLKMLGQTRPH
Concanavalin-A (Canavalia ensiformis), sequence (P02866 whole entry, looked up): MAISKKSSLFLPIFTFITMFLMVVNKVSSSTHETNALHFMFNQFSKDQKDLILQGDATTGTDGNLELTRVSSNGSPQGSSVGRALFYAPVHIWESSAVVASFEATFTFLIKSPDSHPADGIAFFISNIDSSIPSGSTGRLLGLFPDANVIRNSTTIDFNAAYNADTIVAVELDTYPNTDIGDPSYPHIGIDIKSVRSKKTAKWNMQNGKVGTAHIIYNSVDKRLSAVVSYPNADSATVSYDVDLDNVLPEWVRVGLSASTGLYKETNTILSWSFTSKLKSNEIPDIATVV
Follistatin (Homo sapiens), sequence (P19883 whole entry, looked up): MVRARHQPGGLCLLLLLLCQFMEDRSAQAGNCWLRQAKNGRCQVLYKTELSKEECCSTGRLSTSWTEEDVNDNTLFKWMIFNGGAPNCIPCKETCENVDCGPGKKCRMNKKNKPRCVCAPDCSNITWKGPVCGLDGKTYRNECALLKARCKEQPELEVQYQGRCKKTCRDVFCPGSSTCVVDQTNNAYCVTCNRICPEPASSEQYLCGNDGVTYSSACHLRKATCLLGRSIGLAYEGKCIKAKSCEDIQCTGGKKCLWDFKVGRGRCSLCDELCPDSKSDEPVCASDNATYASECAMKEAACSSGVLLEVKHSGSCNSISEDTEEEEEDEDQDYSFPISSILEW
Albumin (Bos taurus), sequence (P02769 whole entry, looked up): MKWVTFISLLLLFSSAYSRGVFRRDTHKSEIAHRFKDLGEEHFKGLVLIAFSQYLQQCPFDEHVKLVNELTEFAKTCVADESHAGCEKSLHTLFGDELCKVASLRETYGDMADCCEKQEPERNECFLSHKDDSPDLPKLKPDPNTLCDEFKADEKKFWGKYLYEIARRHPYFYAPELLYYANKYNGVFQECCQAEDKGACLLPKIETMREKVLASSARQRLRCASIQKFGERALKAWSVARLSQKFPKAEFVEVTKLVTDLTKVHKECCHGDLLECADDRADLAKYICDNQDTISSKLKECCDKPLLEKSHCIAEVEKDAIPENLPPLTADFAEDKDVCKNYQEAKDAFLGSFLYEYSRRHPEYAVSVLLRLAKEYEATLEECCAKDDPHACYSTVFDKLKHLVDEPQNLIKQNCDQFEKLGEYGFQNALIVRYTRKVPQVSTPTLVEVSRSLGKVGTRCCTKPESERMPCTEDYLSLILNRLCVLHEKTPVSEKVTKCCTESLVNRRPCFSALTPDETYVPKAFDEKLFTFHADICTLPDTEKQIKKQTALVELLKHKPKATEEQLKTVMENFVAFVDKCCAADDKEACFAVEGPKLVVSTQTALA

With `COC(=O)[C@@]1(Cc2ccc(F)cc2)[C@H]2c3cc(C(=O)N(C)C)n(Cc4ccc(O)c(OC)c4)c3C[C@H]2CN1C(=O)c1ccccc1`, the composite z-score with Albumin (Bos taurus) is 0.862; in assay [2] it was 0.416; in [3], -0.127; in assay [4] it was 0.659; in assay [5], 1.08; in assay [6], -0.0606. Besides, the composite z-score with Sam68 (KHDRBS1) was 0.607; in assay [7] it was -0.109; in [8], 0.862; in assay [9], 1.15; in assay [10], 0.575; in assay [11], 0.489. In addition, the composite z-score in [12] was 0.977; in assay [13], 0.0157; in assay [14] it was 0.0287; in the assay with Lefty1 it was -0.0615; in [16], 0.438. The composite Z-score in assay [1] was -0.136 (inactive). The z-score in assay [15] is -1.18; in assay [17], 1.08 (inactive).

Turning to `[N-]=[N+]=NCc1ccccc1[C@@H]1OC(c2ccc(OCCCO)cc2)=N[C@]1(Cc1ccccc1N=[N+]=[N-])C(=O)N1CCCCC1`, the composite z-score is 0.354 with Albumin (Bos taurus); -0.137 in [2]; -0.116 in assay [3]; 0.56 in assay [4]; 2.57 in assay [5]; 0.0904 in assay [6]. Also, the composite z-score in the assay with Sam68 (KHDRBS1) was 1.22; in [7], -0.39; in assay [8], 1.14; in assay [9], 1.97; in assay [10], 1.24; in assay [11], 0.182. In addition, the composite z-score in assay [12] was 0.816; in assay [13], 0.845; in [14], 0.483; with Lefty1, 0.082; in assay [16], 0.756. Besides, in [1], the composite Z-score was 0.038 (inactive). The z-score is 0.909 in assay [15] and -1.61 (inactive) in [17].

`O=C(N1CCOCC1)[C@@]1(CCS(=O)(=O)c2ccccc2)N=C(c2ccc(OCCCO)cc2)O[C@H]1c1ccccc1`: the composite z-score with Albumin (Bos taurus) is 1.06; in assay [2], 0.211; in [3], 0.0228; in [4], 0.853; in [5], 3.1; in assay [6], -0.152. The composite z-score is 1.31 in the assay on Sam68 (KHDRBS1); -0.56 in assay [7]; 1.2 in [8]; 3.23 in [9]; 1.25 in assay [10]; 0.919 in assay [11]. Further, the composite z-score in [12] is 1; in assay [13], 1.25; in assay [14], 0.162; in the assay on Lefty1, -0.415; in assay [16], 1.29. The composite Z-score in assay [1] is 0.55 (inactive). Besides, the z-score was 0.584 in assay [15] and -0.0763 (inactive) in [17].

For the compound `CN1C=C(C(=O)OCCS(C)(=O)=O)C(C(=O)OCCS(C)(=O)=O)=CC(c2ccc(CO)cc2)=CC1c1cccs1` (stereo not given), the composite z-score with Albumin (Bos taurus) is 0.232; in assay [2] it was 0.0026; in assay [3] it was -0.0936; in assay [4], 0.812; in assay [5], 0.848; in assay [6] it was 0.279. Besides, the composite z-score in the assay with Sam68 (KHDRBS1) came out at 0.645; in assay [7], 0.318; in [8] it was 0.64; in assay [9], 1.48; in assay [10], 0.577; in assay [11] it was 0.0037. Moreover, the composite z-score in assay [12] worked out at 0.983; in assay [13] it was 0.793; in [14], 0.509; in the assay with Lefty1 it was 0.644; in [16], 0.21. Besides, the composite Z-score in assay [1] was 0.142 (inactive). For the same compound, the z-score in assay [15] was 2.1; in [17] it was -1.63 (inactive).

For the compound `CCOC(=O)C1=CC[C@@H](c2ccccc2)N(S(=O)(=O)c2ccc(C)cc2)[C@H]1C=Cc1ccccc1`, the composite z-score in the assay with Albumin (Bos taurus) is 0.725; in assay [2], 0.0372; in assay [3], -0.0569; in [4] it was 0.707; in assay [5], 1.03; in assay [6], 0.827. Moreover, the composite z-score in the assay with Sam68 (KHDRBS1) was 0.602; in assay [7], -0.19; in assay [8], 0.81; in [9], 0.906; in assay [10], 0.943; in assay [11] it was 0.289. In addition, the composite z-score in [12] is -0.181; in assay [13], -0.28; in assay [14], -0.463; in the assay on Lefty1 it was -0.584; in assay [16], 0.152. Further, the composite Z-score in [1] is 0.206 (inactive). The results for the z-score in assay [15] and in assay [17] were 2.17 and 1.45 (inactive), respectively.

On to `CN1C(=O)[C@@]2(Cc3ccccc3)N=C(c3ccc(OCCCO)cc3)O[C@H]2c2ccccc21`, for which the composite z-score in the assay with Albumin (Bos taurus) was 0.495; in [2], 0.0894; in assay [3], -0.0226; in assay [4], 0.603; in [5] it was 2.68; in assay [6] it was -0.233. Moreover, the composite z-score was 1.19 with Sam68 (KHDRBS1); 0.882 in assay [7]; 1.11 in assay [8]; 1.32 in assay [9]; 1.22 in assay [10]; 0.241 in [11]. For the same compound, the composite z-score was 0.619 in [12]; 1.48 in assay [13]; 1.25 in assay [14]; 0.941 in the assay with Lefty1; 0.3 in assay [16]. Moreover, the composite Z-score in assay [1] is 2.86 (inactive). Further, the z-score is 0.558 in [15] and -6.41 (inactive) in assay [17].

As to `Cc1ccc(S[C@]2(C(=O)NCC(C)C)CC(=O)N(C3Cc4ccccc4C3)[C@@H]2c2ccc(CO)cc2I)cc1`, the composite z-score was -0.615 with Albumin (Bos taurus); -0.323 in assay [2]; -0.188 in assay [3]; 0.398 in assay [4]; 0.554 in [5]; -0.221 in assay [6]. For the same compound, the composite z-score was -0.383 in the assay with Sam68 (KHDRBS1); -1.65 in assay [7]; -0.762 in assay [8]; -0.258 in assay [9]; 0.27 in [10]; -0.199 in [11]. In addition, the composite z-score was -1.13 in [12]; -0.615 in assay [13]; -1.02 in assay [14]; -1.38 in the assay with Lefty1; -0.463 in assay [16]. Also, the composite Z-score in assay [1] was -0.211 (inactive). In addition, the values for the z-score in assay [15] and in [17] were -0.244 and -0.063 (inactive), respectively.

On to `O=C1C2C=CC(C(O)c3ccc4c(c3)OCO4)N(Nc3ccccc3)C2C(=O)N1c1ccccc1` (stereo not given), for which the composite z-score with Albumin (Bos taurus) was determined as 1.01; in [2], 0.345; in assay [3], 0.0247; in assay [4] it was 0.468; in [5], 2.43; in assay [6], 0.247. Further, the composite z-score in the assay with Sam68 (KHDRBS1) is 1.29; in assay [7] it was -0.0766; in assay [8], 1.13; in assay [9] it was 0.496; in assay [10] it was 1.21; in assay [11], 0.617. Moreover, the composite z-score is 0.979 in assay [12]; 1.03 in assay [13]; -0.337 in assay [14]; 0.153 with Lefty1; 0.942 in assay [16]. The composite Z-score in [1] is 0.348 (inactive). Besides, the results for the z-score in assay [15] and in [17] were 0.279 and 0.465 (inactive), respectively.
